From PubChem BioAssay (NCI)
The panel holds about 83,000 compounds, 20% with a hit somewhere; the sample as a whole holds those more often.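 A percent growth of 40 corresponds to 60% growth inhibition; 0 means no net growth; -100 means all cells died. Active threshold: below 10.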 A number with no mark means an inactive call. Calls of active or inactive are those of the source.

Key:
Assay in all cases: NCI-60 one-dose screen, 48 h (100 = growth as untreated, 0 = no growth, -100 = all killed)
Settings in all cases: 10 µM unless noted
[1] = test system: T-47D breast
[2] = test system: BT-549 breast
[3] = test system: MDA-MB-435 melanoma
[4] = test system: SW-620 colon
[5] = test system: MCF7 breast
[6] = test system: HCT-116 colon
[7] = test system: HCC-2998 colon
[8] = test system: KM12 colon

SMILES	growth [1]	growth [2]	growth [3]	growth [4] [%]	growth [5] [%]	growth [6]	growth [7]	growth [8]
CN(C)c1ccc(/C=N/n2c(-c3cc(F)c(Cl)cc3Cl)nn(CN3CCOCC3)c2=S)cc1	94.1%	91.3%	80.7%	109	118	92.6%	111%	102%
COc1ccccc1NC(=O)COc1ccc(/C=C2/Oc3cc4occc4c(OC)c3C2=O)cc1OC	86.4%	93%	107%	111	99.4	102%	106%	97.8%
CCCCOc1nc2ccc(Cl)cc2cc1/C=C/C(=O)/C=C/c1ccc(OC)cc1	86.8%	93.6%	9.64% (active)	107	30.7	-25.4% (active)	92.7%	84%
O=[N+]([O-])c1cccc(C(c2ccccc2)c2ccccc2)c1	83.2%	106%	99.5%	87.7	106	65.6%	92.5%	87%
CC12CCC3C(CCC4CC(O)CCC43C)C1C/C(=C/O)C(=O)O2 (centres undefined)	106%	109%	111%	102	102	104%	103%	97.8%
NC(CCCC(N)C(=O)c1ccccc1)C(=O)O (centres undefined)	89.9%	104%	105%	110	91.2	99.2%	103%	101%
O=C(N/N=C/c1ccccc1O)c1ccccc1O	25.7%	34%	63%	41.4	11.1	26.7%	43%	33.5%
CCn1c(SC)nnc1-c1cc2c([nH]c3ccccc32)c(-c2cccc(O)c2)n1	10.8%	29.4%	-32.4% (active)	33.1	13.8	13.2%	41.5%	11.5%
CC(=O)c1cc2c(N)c(C(=O)Nc3cccc(Cl)c3)sc2nc1C	83.6%	75.5%	2.38% (active)	98.2	74	102%	85.3%	84.1%
CC1(C)Cc2c(Br)c(Br)c(Br)c(OCC(O)CN3CCN(c4ccccn4)CC3)c2O1 (centres undefined)	88.5%	101%	66.8%	85.5	67.6	55.5%	92.7%	80.7%
OC(COc1ccccc1Cl)CN1CCN(c2ccc(Cl)cc2)CC1 (centres undefined)	101%	89.9%	105%	108	90.2	96.4%	102%	100%
COC(=O)c1ccc2c(c1)Oc1ccc(Cl)cc1-c1cc(C)nn1-2	71.7%	96%	97.5%	68.5	79.4	44%	100%	87.7%
CCOc1ccccc1C(=O)N1CCN(c2cc(Cl)cc(Cl)c2)CC1	49%	-13.2% (active)	-12.8% (active)	22.9	15.2	-6.57% (active)	16.4%	8.79% (active)
COc1cc(/C=C/C(=O)c2c(C)[n+]([O-])c3ccccc3[n+]2[O-])ccc1O	111%	89.5%	78.6%	92.9	93	91.2%	116%	108%
Cc1cc(O[C@@H]2O[C@@H](C)[C@H](O)[C@@H](O)[C@H]2O)c2c3c(c(O[C@@H]4O[C@@H](C)[C@H](O)[C@@H](O)[C@H]4O)cc2c1)C(=O)c1c(O)cccc1C3=O	56.6%	6.47% (active)	92.8%	93.4	81	81%	91.1%	86.8%
c1ccc(OCC[P+](c2ccccc2)(c2ccccc2)c2ccccc2)cc1	6.07% (active)	19.6%	4.66% (active)	18.3	20	15.6%	5.3% (active)	14.9%
Cn1c2ccccc2c2ssc(=S)c21	87.3%	110%	91.7%	105	92.9	101%	101%	99.7%
O=[N+]([O-])c1cccc(C2c3ccccc3Oc3ccccc32)c1	86.4%	116%	98.1%	86.9	98.7	68.3%	91.1%	86.7%
O=C(c1cc(-c2ccc(Cl)cc2)nc2ccccc12)N1N=C(c2ccccc2)CC1c1cc(-c2ccccc2)nn1-c1ccccc1 (centres undefined)	75.5%	84.9%	83.4%	80.6	76.3	68.1%	89.5%	68.6%
Cc1nccc2c3ccc(OCc4cn(Cc5ccc(Br)cc5)nn4)cc3n(CCCc3ccccc3)c12	93.3%	88.2%	96.7%	97.8	75.2	63.6%	84.7%	92.6%
CCOC(=O)c1noc2c1CCc1c-2cn(Cc2ccc(OC)cc2)c1-c1cc(OC)c(OC)c(OC)c1	40.9%	19.6%	-28.1% (active)	22.9	18	8.2% (active)	39.6%	21.3%
CC(=O)c1ccc2c(c1)C1C=CCC1[C@H](c1cc3c(cc1Br)OCO3)N2 (some centres undefined)	36.2%	44.6%	-27.2% (active)	21.2	14.1	14.9%	7.12% (active)	17%
OCc1cn(-c2ccc(Cl)cc2)nc1-c1ccc(O)cc1	85.3%	86.1%	88.9%	112	90.4	96.9%	103%	90.9%
COc1ccc2c(c1)OC(N)=C(C#N)C2c1ccc(F)c(F)c1 (centres undefined)	46.8%	48.3%	-18.6% (active)	21.3	18.8	24.2%	49.7%	28.6%
CC(C)NCC(O)COc1ccc(CC(N)=O)cc1 (centres undefined)	98.9%	96.7%	107%	100	98.1	99.2%	106%	106%
COc1ccc(/C(Cl)=N/N=C(\Cl)c2cc(OC)c(OC)c(OC)c2)cc1OC(C)=O	66.2%	96.1%	99.9%	93.7	93.9	90.5%	102%	98.2%
Cc1cn(C2CC(F)C(CO)O2)c(=O)[nH]c1=O (centres undefined)	98%	80.7%	78.2%	115	113	95.6%	100%	99.1%
O=C(Nc1ccc(-n2cc(-c3ccncc3)c(-c3ccc(O)c(Cl)c3)n2)cc1)Nc1cc(C(F)(F)F)cc(C(F)(F)F)c1	33.2%	20.4%	54.6%	73.9	55.7	53.3%	79%	48.7%
